The supplement of paper PMC8291772
± gives the standard error. Whole data set: some 1,300 sequences, median “fluorescence a.u.” near 420, cut for the highest 2% near 1,100. Only a selection was taken, and the highest values are over-represented in it overall.

molecular target: terminal deoxynucleotidyl transferase (calf thymus) (UniProt P06526); test: TdT poly-dT extension signal (Cy3 hybridisation fluorescence, uncapped minus capped) (fluorescence a.u.); higher = more efficient initiation of TdT extension; settings: initiator chemistry: 2'-O-methyl-RNA, free 3'-OH (5'-tethered via HEG linker)
Protocol: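 All mono- to pentamer 2'-O-methyl-RNA initiators were made by photolithographic in situ synthesis (3'-NPPOC amidites, reverse direction, free 3'-OH) on glass on a hexaethylene glycol linker. Each was made in uncapped and DMTr-dT-capped versions, about 11 replicates each. Arrays were extended with calf thymus TdT (0.2 U/uL), 100 uM dTTP and 0.25 mM CoCl2 for 120 min at 37 C, hybridised with an rA18-Cy3 probe and scanned at 532 nm. The value is the mean uncapped minus the mean capped signal. IDs are written 3'->5' and are reversed to 5'->3'; all nucleotides are 2'-OMe.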

Chain of terminal deoxynucleotidyl transferase (calf thymus) (P06526 whole entry): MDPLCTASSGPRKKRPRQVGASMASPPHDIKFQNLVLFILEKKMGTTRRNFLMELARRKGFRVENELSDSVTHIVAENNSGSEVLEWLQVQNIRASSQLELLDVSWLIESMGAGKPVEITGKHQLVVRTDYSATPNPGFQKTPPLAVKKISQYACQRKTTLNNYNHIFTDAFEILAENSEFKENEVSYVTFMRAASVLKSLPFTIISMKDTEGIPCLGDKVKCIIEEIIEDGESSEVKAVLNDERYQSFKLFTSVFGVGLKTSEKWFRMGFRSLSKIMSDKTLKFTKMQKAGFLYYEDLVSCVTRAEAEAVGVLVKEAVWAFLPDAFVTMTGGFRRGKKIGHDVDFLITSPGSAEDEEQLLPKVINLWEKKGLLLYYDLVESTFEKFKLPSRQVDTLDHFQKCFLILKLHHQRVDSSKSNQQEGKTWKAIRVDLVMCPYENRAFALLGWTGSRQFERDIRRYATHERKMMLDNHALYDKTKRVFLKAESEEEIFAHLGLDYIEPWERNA

Sequence	TdT poly-dT extension signal
AUAGG	266 ± 22
CAGC	1170 ± 110
ACAUC	447 ± 23
CAGCA	560 ± 60
GAUA	432 ± 34
UCGAU	402 ± 31
GGUGU	484 ± 37
CGCU	427 ± 65
GCGGA	554 ± 28
ACAAA	1170 ± 100
CACA	425 ± 22
ACAAG	613 ± 60
UCGG	302 ± 31
ACAGA	899 ± 79
GACGC	1120 ± 110
UUCGC	1170 ± 79
UAAGG	350 ± 28
CAAA	1010 ± 77
CGUCA	307 ± 18
GGGGG	472 ± 39
GACCA	345 ± 31
GAAAG	560 ± 51
AGGGC	1120 ± 71
UAGGG	313 ± 21
CCAGC	1240 ± 140
UACGC	1190 ± 92

Sequence	TdT poly-dT extension signal
CUAUA	436 ± 37
GGUAG	272 ± 28
GGAG	374 ± 20
UGGA	586 ± 52
GAUUA	366 ± 28
CGUAU	326 ± 32
AGAG	491 ± 39
ACCUA	571 ± 34
GUAAU	383 ± 30
AAAGU	535 ± 51
GGUG	210 ± 18
UCGGU	469 ± 22
GUUG	156 ± 11
GAAUU	321 ± 24
AGGAG	436 ± 25
CCACC	410 ± 37
CGCCG	324 ± 46
CCAAC	725 ± 53
CAGUA	544 ± 58
ACCAC	681 ± 58
CAGCU	361 ± 26
UUCAU	442 ± 20
AAUGG	219 ± 18
CACUG	276 ± 22
GCUUG	230 ± 30
UGUGC	1360 ± 95

Sequence	TdT poly-dT extension signal
CAGGC	1060 ± 81
UCACG	290 ± 31
UAAGC	1190 ± 89
CGUG	298 ± 26
CAUGC	1140 ± 140
GGCAU	577 ± 48
GGCGG	310 ± 26
UCAGC	1040 ± 72
CAAGC	1300 ± 67
GACA	349 ± 28
CGUGA	389 ± 45
GUCUG	218 ± 15
GUAAC	558 ± 40
AUUC	339 ± 23
CGAU	429 ± 24
GGUA	376 ± 23
UUUCA	224 ± 24
UAACA	312 ± 21
UCAUU	329 ± 26
GGGCA	291 ± 26
CAUGU	374 ± 35
CCGGC	929 ± 50
CCAG	470 ± 39
AUCAC	729 ± 63
GAAGC	1060 ± 81
AGAGA	827 ± 77

Sequence	TdT poly-dT extension signal
CUCGU	483 ± 44
UUAGG	271 ± 26
UUCG	159 ± 17
AGUGG	280 ± 18
GGCUG	287 ± 31
AGAA	990 ± 120
CGAGC	1020 ± 61
AACGA	620 ± 72
UAAA	764 ± 51
ACAA	1060 ± 140
GCGGG	285 ± 16
GAAAA	1340 ± 160
GGAGC	1340 ± 130
AAAAA	1140 ± 80
AGUGC	1230 ± 130
UAAG	401 ± 44
GCCGG	264 ± 21
UGGU	453 ± 25
CAUGG	217 ± 15
GGCUA	621 ± 50
CUAGC	785 ± 76
UUGG	177 ± 12
CACGG	422 ± 55
CACAU	469 ± 23
GGGC	1320 ± 130
GUGAA	729 ± 86

Sequence	TdT poly-dT extension signal
UCGA	592 ± 34
GGUC	489 ± 33
CGUGC	1220 ± 81
UUGCU	326 ± 35
UUUAC	399 ± 22
CCUA	528 ± 39
AACUA	675 ± 34
CGGUU	300 ± 22
CGGCU	341 ± 24
GCAA	841 ± 41
CAAGA	858 ± 93
CUCCG	194 ± 14
AAAGC	1270 ± 67
GCCAG	491 ± 83
GCAAA	1260 ± 170
AAUGC	1140 ± 77
CUCC	396 ± 35
GAAA	879 ± 110
GAAAC	1000 ± 140
GGUGC	1450 ± 72
CCCCG	227 ± 18
CCUAG	353 ± 33
AAUUU	252 ± 27
CGUUU	232 ± 14
UGUG	149 ± 15
AAAA	1010 ± 74

Sequence	TdT poly-dT extension signal
AUGUG	141 ± 13
UUCGU	500 ± 42
CGUAC	482 ± 33
AGAGC	1140 ± 83
CCCAU	552 ± 28
AGUU	341 ± 23
CAUU	293 ± 19
AGUG	231 ± 23
AUACG	244 ± 16
AUUAU	330 ± 49
UACG	231 ± 24
GGAC	724 ± 120
ACUCG	256 ± 14
CUCAG	488 ± 37
CUUAC	422 ± 38
AUCAG	458 ± 47
GCAG	492 ± 30
CUGUC	440 ± 40
CCAGA	833 ± 99
GCCAA	696 ± 70
CCUUC	341 ± 33
UAAAA	1190 ± 120
AAGAU	506 ± 39
UGAAA	894 ± 54
AACCG	293 ± 26
CCGCG	351 ± 19

Sequence	TdT poly-dT extension signal
CCCCC	425 ± 34
AAAU	568 ± 46
UUUAA	472 ± 39
ACCAG	559 ± 61
CAAGG	388 ± 18
UAAAG	531 ± 53
UUAC	418 ± 28
UCGCU	401 ± 25
AACUC	504 ± 22
AAUG	175 ± 23
CCUGG	221 ± 18
UCUG	199 ± 16
AAUAA	788 ± 62
UCGCA	463 ± 31
UGCGG	324 ± 29
UUCGA	389 ± 32
CCAA	1060 ± 95
CAGGU	493 ± 28
GCAAC	935 ± 81
CAUG	261 ± 26
UAGU	371 ± 23
UGCAA	770 ± 77
AGCGA	556 ± 38
AAUUA	354 ± 22
GAGGG	362 ± 32
GCGCA	351 ± 19

Sequence	TdT poly-dT extension signal
CUCUU	266 ± 14
AGGAU	433 ± 28
AAAAG	572 ± 40
CGGGC	1070 ± 81
CAACA	373 ± 34
CAGUC	521 ± 42
CAAAU	657 ± 54
AAUGA	403 ± 20
GCGC	946 ± 73
CCUU	343 ± 26
CGCUG	264 ± 25
CCAAA	1170 ± 64
UCCGC	1090 ± 36
UGUGA	362 ± 29
CCCGC	1200 ± 97
AAGGC	1170 ± 40
UCGC	1140 ± 90
AUUCC	377 ± 21
CCCG	312 ± 43
UUUCU	226 ± 34
GCCG	192 ± 16
GUCUA	477 ± 45
AAGG	383 ± 41
CAAG	600 ± 36
CAAAG	703 ± 58
UUAUA	375 ± 34

Sequence	TdT poly-dT extension signal
AAUAC	583 ± 71
UCAGG	384 ± 36
CAGU	512 ± 30
UCAGA	821 ± 37
GGCUU	336 ± 21
AUUGG	176 ± 11
GAACG	310 ± 29
GUAUG	157 ± 12
GGGCG	330 ± 32
GCGAA	1000 ± 120
UCACC	396 ± 31
GAGGC	1040 ± 84
CGGAG	465 ± 66
CAAAA	1140 ± 66
AACUU	369 ± 22
AACAG	567 ± 34
AAAG	538 ± 32
GACUU	318 ± 22
